Here are results for 25 compounds from PubChem BioAssay (NCI).

Where “and” joins values, the source holds several entries; their conditions need not be identical. Equal values may be shown once. This is part of a sample that, as a whole, favours compounds with a hit. Of some 83,000 tested, about 20% had one in any assay.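 Values shown are percent growth following 48 h exposure of cells in 96-well plates to a single concentration of compound; below 10 was considered active.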 A number with no mark means an inactive call. Calls of active or inactive are those of the source.

The subject of this assay is MDA-MB-468 breast. Briefly: NCI-60 one-dose screen, 48 h (100 = growth as untreated, 0 = no growth, -100 = all killed). To be noted: 10 µM unless noted.
Turning to `O=C(CCCC(=O)Nc1ccc(Cn2nnc3cc(Cl)c(Cl)cc32)cc1)Nc1ccc(CN2N=NC3C=C(Cl)C(Cl)=CC32)cc1` (stereo not given), the growth was 59.1%.

With `NS(=O)(=O)c1ccc(Nc2nc(N/N=C/c3ccc(F)cc3)nc(Nc3ccccc3)n2)cc1`, the growth was 54.1%.

As to `O=C1NC(=O)c2c1c1c3ccccc3[nH]c1c1oc3cc(Br)ccc3c21`, the growth is 62.6%.

Turning to `COC(=O)CCCNc1c(-c2c(O)c(O)cc3c(O)c(-c4c(C)cc5c(-c6nc7ccccn7c6NCCCC(=O)OC)c(O)c(O)cc5c4O)c(C)cc23)nc2ccccn12`, the growth is 26.9%.

Consider `Cn1ccnc1C(=O)/C=C/c1ccc(CC(=O)Nc2cc(F)c(F)c(F)c2)cc1`, for which the growth is -23.4% (active).

Regarding `CCCCCCCCCCCC1=NC(C)(C)CN1CC(C)O` (stereo not given), the growth was 10%.

Take `COS(=O)(=O)c1ccc(Br)cc1`: the growth is 102%.

On to `CCN1C(=O)N(CC)C2SC(N/N=C/c3ccccc3)=NC21` (stereo not given), for which the growth was 34.4%.

Turning to `COc1cc2oc(-c3cccc(NC(=O)c4ccc5c(c4)OCO5)c3)cc(=O)c2c(OC)c1OC`, the growth is 75.5%.

With `Cc1ccc(S(=O)(=O)OC[C@]23CCC(C)(C)C[C@H]2C2=CC[C@@H]4[C@@]5(C)CCCNC(C)(C)[C@@H]5CC[C@@]4(C)[C@]2(C)CC3)cc1`, the growth was -35.1% (active).

Regarding `COc1cccc(-c2ccc3c(c2)C2CCN(Cc4ccccc4)C3C2)c1` (stereo not given), the growth is 67.9%.

In the case of `COc1ccc(C2C(c3ccccc3)C(=O)N2c2cc(OC)c(OC)c(OC)c2)cc1I` (stereo not given), the growth was 15.7%.

In the case of `Cc1cc(NC(=O)C2c3ccccc3C(=O)N(CC(C)C)C2c2cccs2)no1` (stereo not given), the growth is -56.6% (active).

Take `CCc1c(C)c2cc3c(c(C)c2oc1=O)OCC(=O)N3`: the growth was 69.4%.

Consider `COc1ccc(/C=C/C(=O)c2ccc(OC)c(OC)c2)cc1O`, for which the growth was 65.6%.

In the case of `Oc1c(Cl)cc(Cl)c2cccnc12`, the growth was 61% and 42.6%.

Regarding `COc1cccc2cc(N(C)c3nc(C)nc4c3CCC4)ccc12`, the growth is 18%.

As to `COc1cc2c(cc1-c1c(C)noc1C)ncc1nc(C3CCC(F)(F)CC3)n(C3CCC(OC(F)F)CC3)c12` (stereo not given), the growth was 43.4%.

With `O=C(c1ccccc1)N(CCCCl)C(=O)N(CCCCl)C(=O)c1ccccc1`, the growth was 94.2%.

Consider `COc1ccc(/C(C)=N/NC(=O)CSc2nc3ccccc3c(=O)n2CCc2ccc(S(N)(=O)=O)cc2)cc1`, for which the growth is 33.8%.

For `O=Cc1nc2ccccc2[nH]1`, the growth is 108%.

In the case of `CC(C)CSc1nc(Nc2ccccc2)c(C#N)c(-c2ccc(F)cc2)n1`, the growth was 16.4%.

As for `COc1ccc(C)c2sc(N(Cc3cccnc3)C(=O)c3ccc(C#N)cc3)nc12`, the growth is -13.4% (active).

As to `COc1cccc(CC(C)=C(c2ccc(OCCCN(C)C)cc2)c2ccc(OCCCN(C)C)cc2)c1`, the growth was -83.4% (active).

For `CO[C@H]1CC(c2ccc[nH]2)=N[C@]12O[C@@H](C)C[C@@H]1CCCCCCCc3ccc([nH]3)[C@H]12`, the growth was 1.37% (active).
